Hits are enriched below; roughly 4.4% of the tested compounds scored in any of these assays.
TRHR agonist: agonists of human TRH receptor; AID 493084; actives 0.18% (n = 360,000); activation, % at 2 µM; TRHR cells, calcium flux fluo-8, FDSS agonist mode; P34981; further: 0% is about no effect
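Read-out: compound-evoked intracellular calcium rise in TRHR cells, fluo-8 dye, kinetic FDSS fluorescence at 1 s/cycle following a 10-cycle baseline. Cells cultured overnight before dye loading (30 min–1.5 h, RT).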
USP1-UAF1 inh: inhibitors of human USP1/UAF1 deubiquitinase; actives 0.23% (n = 390,000); AID 743255; recombinant USP1/UAF1, Ub-Rhodamine cleavage fluorescence; Potency, µM (titrated, usually from 57.1 µM), for the others: at the top dose activity change, negative = inhibition, most hits filed as inhibitors; active means well fitted inhibition curve with a large enough effect; inconclusive means small, poorly fitted or top-dose-only effect; inactive means no such curve, though single readings can be large or run the other way; further: potency means the concentration at half of the fitted maximal effect; on the % scale 0 is the no-effect control and ±100 the full control effect; nearly all actives have a fitted effect of over 60% in size
Target sequence (O94782 whole entry, looked up): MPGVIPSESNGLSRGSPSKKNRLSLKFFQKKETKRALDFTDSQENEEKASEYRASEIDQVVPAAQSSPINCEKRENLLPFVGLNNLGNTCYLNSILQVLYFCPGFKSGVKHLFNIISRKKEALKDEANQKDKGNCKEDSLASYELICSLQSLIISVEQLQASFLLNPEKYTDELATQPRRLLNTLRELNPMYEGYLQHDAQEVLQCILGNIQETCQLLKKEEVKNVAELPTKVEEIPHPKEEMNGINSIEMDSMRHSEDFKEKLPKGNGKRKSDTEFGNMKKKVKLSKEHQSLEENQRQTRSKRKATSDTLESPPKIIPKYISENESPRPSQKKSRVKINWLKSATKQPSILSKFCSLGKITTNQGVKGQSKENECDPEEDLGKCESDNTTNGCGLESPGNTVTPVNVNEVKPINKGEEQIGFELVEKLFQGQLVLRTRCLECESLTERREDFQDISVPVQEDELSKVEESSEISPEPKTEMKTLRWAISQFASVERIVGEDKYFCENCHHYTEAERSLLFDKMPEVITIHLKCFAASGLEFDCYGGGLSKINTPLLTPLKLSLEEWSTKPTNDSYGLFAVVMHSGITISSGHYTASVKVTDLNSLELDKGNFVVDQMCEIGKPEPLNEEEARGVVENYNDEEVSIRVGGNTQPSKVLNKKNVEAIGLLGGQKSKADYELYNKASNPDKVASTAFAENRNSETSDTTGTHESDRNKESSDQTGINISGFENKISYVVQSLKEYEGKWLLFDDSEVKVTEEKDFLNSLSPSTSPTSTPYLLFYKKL
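USP1/UAF1 complex (1 nM) preincubated 15 min at room temperature with compound, then Ub-Rho substrate (150 nM final) added. Kinetic fluorescence at 480/540 nm over 6 reads at 60 s intervals; 50 mM HEPES pH 7.8, 0.5 mM EDTA, 0.1 mg/ml BSA, 1 mM TCEP, 0.01% Tween-20.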
D1 ag: agonists of human D1 dopamine receptor | AID 504660 | activation, % at 2 µM | actives 1% (n = 360,000) | P21728 | HEK293 T-REx D1 cells, calcium flux, agonist mode; further: 0% is about no effect
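Inducible HEK293 T-REx D1 cells, force-coupled to calcium signalling, were plated at 4000 cells/well with tetracycline and held overnight at 30 C. After no-wash calcium dye loading, compound-evoked calcium rise over 180 s flagged agonists.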
D1 antag: blocks dopamine activation of the human D1 receptor; P21728; HEK293 TREx D1 cells, calcium flux, dopamine EC80; hits give low values; activity change, negative = inhibition, % at 10 µM; actives 3.2% (n = 360,000); in the data active means activity change below about -30%; further: on the % scale 0 is the no-effect control and ±100 the full control effect
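Tetracycline-induced HEK293 T-REx cells with force-coupled D1 receptor were loaded with a no-wash calcium dye. Compound was added after a 10 s baseline and read kinetically for 180 s; EC80 dopamine was then added and calcium flux followed another 180 s.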
TRHR PAM: allosterically enhances the human TRH receptor; P34981; TRHR cells, fluo-8 calcium fluorescence, EC20 TRH enhancement; enhancement, % at 2 µM; actives 0.66% (n = 360,000); AID 493056; in the data active means enhancement above about 30%; further: 0% is about no effect
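Enhancer read-out: after compound pinning and an initial kinetic agonist-mode read, an EC20 of TRH (10 nM final) was injected and fluo-8 calcium signal (Ex 480/Em 530) followed at 1 s/cycle for 100 cycles in TRHR-expressing cells.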
D1 potentiator: human D1 dopamine receptor positive modulation; P21728; actives 0.036% (n = 360,000); HEK293 TREx D1 cells, calcium flux, dopamine EC20 potentiation; potentiation, % at 10 µM; in the data active means potentiation above about 30%; further: 0% is about no effect
An asterisk follows results filed as active; u = inconclusive; x = no result shown; ! = not active in a repeat. Unless noted, no stated cut-off is given here; in the data, active means activation above about 30%; inactive means the rest.

SMILES	TRHR agonist	USP1-UAF1 inh	D1 ag	D1 antag	TRHR PAM	D1 potentiator
COc1cc(N=c2ssnc2Cl)cc(OC)c1	-2	-21%	5	-4	2	3
CCc1nnc(NS(=O)(=O)c2ccc(NCc3cc(Cl)cc(Cl)c3O)cc2)s1	0	-12%	33*	6	11	0
O=S(=O)(O)c1nnc2sc3ccccc3n12	0	-21%	2	-36*	-5	-2
COc1ccccc1CNC(=O)C(CC(C)C)NS(=O)(=O)c1ccc2c(c1)oc(=O)n2C (centres undefined)	0	-18%	1	-32*!	-23	3
CCc1ccc(C2=CC(c3c(F)cccc3Cl)n3c(nc4ccccc43)N2)cc1 (centres undefined)	13	20%	39*	-8	18	-1
Cc1ccc(CN2c3ccccc3S(=O)(=O)c3ccccc32)cc1	-1	-13%	15	-3	3	-6
OC(COc1ccc(OCC(O)CN2CCCCC2)cc1)CN1CCCCC1 (centres undefined)	1	8%	6	-1	4	4
CN(CC(=O)Nc1ccc(N2CCOCC2)cc1)C(=O)c1cccc(Cl)c1Cl	0	-22%	3	-36*	3	-9
Cc1ccc(CCNS(=O)(=O)c2c(C)nc3sc(C)c(C)n3c2=O)cc1	0	-12%	2	-1	1	1
CN(C)c1ccc(C(CNC(=O)Cc2ccc(Cl)cc2)N2CCOCC2)cc1 (centres undefined)	1	-11%	0	-5	-1	1
COc1ccc(NC(=O)c2nc(S(=O)(=O)Cc3ccc(C)cc3)ncc2Cl)cc1	0	-17%	1	-38*	-9	-3
CNS(=O)(=O)c1ccc(Oc2ccc(S(=O)(=O)NC)cc2)cc1	1	5%	8	-44*	-3	-6
CC(=O)Nc1ccc2sc(C)nc2c1	-1	-12%	3	2	37*	-6
CCOc1ccc(CNC(=O)C2CCN(S(=O)(=O)c3ccc4c(ccn4C)c3)CC2)cc1	0	-20%	4	-2	8	1
O=C1CCC/C1=C\Nc1ccc(Cl)c([N+](=O)[O-])c1	0	-7%	9	-40*	0	-2
CCC(CC)C(=O)Nc1nnc(SCc2cc(=O)n3cccc(C)c3n2)s1	0	-13%	2	5	1	7
O=C(Nc1cccc(C(F)(F)F)c1)n1cc(-c2ccccn2)c(N2CCOCC2)n1	-1	-11%	24	-47*	5	-7
COc1ccnc(Oc2cc(Cl)cc(Cl)c2)c1C#N	0	-29%	0	-5	0	-1
COc1ccc(-c2nc(CNS(=O)(=O)c3ccc(F)cc3)cs2)cc1	-2	-24%	24	-32*	0	-1
Cc1ccc(C(=O)Nc2cccc(C(=O)OCc3cc(=O)n4nc(C5CC5)sc4n3)c2)cc1	-2	-23%	33*	-6	-4	0
CC(C)Cn1c(=O)c2ccccc2n2c(CCC(=O)N3CCN(c4ccccc4F)CC3)nnc12	1	u	3	-13	0	-6
Cc1onc(-c2c(F)cccc2Cl)c1C(=O)NCc1ccccn1	0	-17%	3	-39*	0	4
Cc1nc(CN(C)C(=O)c2cc(COc3ccc4ncccc4c3)on2)cs1	1	-21%	16	-37*	-4	-2
CNC(=O)C(C)c1ncc(C(F)(F)F)cc1Cl (centres undefined)	0	-18%	2	-8	-10	-5
O=C1S/C(=C\c2ccc(N3CCOCC3)o2)C(=O)N1Cc1c(F)cccc1Cl	27	4µM*	62*	27	-6	-14
SMILES	TRHR agonist	USP1-UAF1 inh	D1 ag	D1 antag	TRHR PAM	D1 potentiator
C=C(C)CSc1nc2sc3c(c2c(=O)n1CCCC)CCCC3	0	-12%	0	0	-1	5
O=C(Cn1cc(S(=O)(=O)N2CCCC2)c(S(=O)(=O)N2CCCC2)c1)Nc1cccc(F)c1	0	-24%	0	-4	-6	-5
CC1CN(S(=O)(=O)c2ccccc2)CC(C)O1 (centres undefined)	0	u	2	-35*	-6	1
O=C(CCS(=O)(=O)Cc1ccc(Cl)cc1)NCCCN1CCN(c2ccccc2F)CC1	-1	-15%	51*	-59*	33*	-22
CCCNc1c(F)c(F)c2c(C)c3ccccc3nc2c1F	34*	u	41*	4	9	-6
COc1ccc(CNC(=O)CN(C(=O)CCC(=O)Nc2ccccn2)c2ccc(C)cc2)cc1	-1	-12%	3	-13	5	1
CCC(=O)N1CCc2cc(S(=O)(=O)CCC(=O)N3CCN(c4ccccc4Cl)CC3)ccc21	-1	-22%	0	-11	6	1
Cc1cccc(N(C(=O)c2snc(C(N)=O)c2N)C(C(=O)NC2CCCC2)c2ccc(C)o2)c1 (centres undefined)	-1	-20%	3	11	1	-4
CC(C)Cc1nc(SCC(=O)NCC2CCCO2)c2c(=O)n(C)c(=O)n(C)c2n1 (centres undefined)	0	-31%	3	-92*	-15	-14
Nc1c(-c2ccc(Cl)cc2)cnn1-c1ccccc1	0	-31%	0	-4	-9	-3
O=C1CC(c2cccs2)Sc2nc3ccccc3n21 (centres undefined)	-1	-5%	-2	-11	-12	7
Cc1ccc(N2C(=O)CSC23C(=O)N(CC(=O)Nc2ccc(C(C)C)cc2)c2ccccc23)cc1C (centres undefined)	1	-24%	2	11	5	-2
O=C(Nc1ccc(Br)cc1)c1cccc(N2C(=O)C3C4CCC(C4)C3C2=O)c1 (centres undefined)	-1	-11%	6	-39*	1	-6
OCCC1CN(Cc2ccncc2)CCN1C1CCCC1 (centres undefined)	0	-18%	3	-36*	-6	0
Cc1ccc(C(=O)Nc2ccc(C(=O)N/N=C/c3cccnc3)cc2)cc1	1	-18%	-2	6	0	-5
COc1ccccc1NC(=O)C1CCN(S(=O)(=O)c2ccc3[nH]c4c(c3c2)CCCCC4)CC1	-1	u	3	14	1	-3
